From the supplement of paper PMC6411743
± gives the standard deviation of the averaged measurements. Of roughly 6,500 targets only a part is listed; those with the largest changes were picked by preference.

Compound: Nc1ncnc2c1ncn2[C@@H]1O[C@H](COP(=O)(O)OP(=O)(O)OP(=O)(O)O)[C@@H](O)[C@H]1O [adenosine triphosphate]
Assay: NP40-soluble protein abundance relative to vehicle (solubility fold change) (ratio); higher = more soluble protein in presence of ATP
Outline: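 Values are fold changes against the detergent-processed vehicle, based on vsn-normalised intensities. Jurkat crude lysate was treated at eight concentrations from 0.1 to 10 mM (10 min at room temperature, then 3 min at 37 °C), solubilised with 0.8% NP40 and benzonase, ultracentrifuged and analysed by TMT-labelled LC-MS/MS over three independent experiments.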

Chain of UniProt Q2KHT3 (Q2KHT3 whole entry): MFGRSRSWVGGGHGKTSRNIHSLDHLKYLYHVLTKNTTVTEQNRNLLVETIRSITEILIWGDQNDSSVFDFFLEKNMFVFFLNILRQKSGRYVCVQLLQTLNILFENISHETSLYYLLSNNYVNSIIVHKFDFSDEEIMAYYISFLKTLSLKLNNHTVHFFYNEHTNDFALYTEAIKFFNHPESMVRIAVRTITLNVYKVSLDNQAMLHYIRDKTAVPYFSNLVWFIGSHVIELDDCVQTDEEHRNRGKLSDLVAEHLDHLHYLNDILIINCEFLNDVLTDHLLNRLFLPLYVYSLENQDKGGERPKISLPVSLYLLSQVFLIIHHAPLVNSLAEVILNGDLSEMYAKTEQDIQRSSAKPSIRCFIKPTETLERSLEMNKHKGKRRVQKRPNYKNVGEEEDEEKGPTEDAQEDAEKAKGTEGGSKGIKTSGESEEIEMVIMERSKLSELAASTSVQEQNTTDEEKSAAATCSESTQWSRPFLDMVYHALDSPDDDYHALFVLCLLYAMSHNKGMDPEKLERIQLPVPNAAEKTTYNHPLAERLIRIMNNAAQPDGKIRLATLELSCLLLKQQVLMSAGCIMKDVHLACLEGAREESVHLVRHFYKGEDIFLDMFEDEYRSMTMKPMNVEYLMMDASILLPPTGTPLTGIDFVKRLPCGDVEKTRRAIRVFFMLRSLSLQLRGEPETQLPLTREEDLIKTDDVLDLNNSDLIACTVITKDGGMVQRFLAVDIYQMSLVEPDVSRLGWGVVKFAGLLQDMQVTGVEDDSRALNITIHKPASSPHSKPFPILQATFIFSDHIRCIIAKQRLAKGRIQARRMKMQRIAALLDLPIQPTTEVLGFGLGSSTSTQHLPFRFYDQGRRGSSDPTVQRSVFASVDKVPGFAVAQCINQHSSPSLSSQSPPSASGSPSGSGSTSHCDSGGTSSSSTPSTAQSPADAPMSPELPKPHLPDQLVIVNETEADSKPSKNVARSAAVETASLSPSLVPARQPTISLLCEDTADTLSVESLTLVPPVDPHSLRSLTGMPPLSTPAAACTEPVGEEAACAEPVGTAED
Chain of UniProt Q4FZB7 (Q4FZB7 whole entry, looked up): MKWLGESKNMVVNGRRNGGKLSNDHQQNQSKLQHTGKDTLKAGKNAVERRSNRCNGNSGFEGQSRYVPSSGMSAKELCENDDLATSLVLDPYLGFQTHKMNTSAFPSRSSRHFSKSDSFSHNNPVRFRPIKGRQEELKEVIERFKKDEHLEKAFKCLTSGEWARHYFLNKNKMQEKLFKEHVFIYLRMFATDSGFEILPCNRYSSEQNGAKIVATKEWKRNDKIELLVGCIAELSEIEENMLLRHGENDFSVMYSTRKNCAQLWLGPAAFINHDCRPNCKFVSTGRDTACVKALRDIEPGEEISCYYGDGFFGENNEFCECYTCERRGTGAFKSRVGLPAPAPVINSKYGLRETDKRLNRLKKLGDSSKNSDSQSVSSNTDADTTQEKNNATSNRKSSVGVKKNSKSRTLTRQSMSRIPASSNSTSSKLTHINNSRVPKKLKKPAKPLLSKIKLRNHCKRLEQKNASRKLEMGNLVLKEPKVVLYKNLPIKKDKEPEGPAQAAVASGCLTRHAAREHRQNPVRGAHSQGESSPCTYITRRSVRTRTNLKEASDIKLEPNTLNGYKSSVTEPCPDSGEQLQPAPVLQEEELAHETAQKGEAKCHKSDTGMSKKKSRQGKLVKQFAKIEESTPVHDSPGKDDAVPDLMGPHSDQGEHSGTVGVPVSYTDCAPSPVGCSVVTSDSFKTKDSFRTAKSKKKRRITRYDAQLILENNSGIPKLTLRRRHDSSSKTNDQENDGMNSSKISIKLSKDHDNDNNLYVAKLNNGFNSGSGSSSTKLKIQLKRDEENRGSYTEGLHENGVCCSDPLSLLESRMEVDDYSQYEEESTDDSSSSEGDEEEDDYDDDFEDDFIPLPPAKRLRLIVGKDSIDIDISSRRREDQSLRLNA
Chain of UniProt Q4G0J3 (Q4G0J3 whole entry): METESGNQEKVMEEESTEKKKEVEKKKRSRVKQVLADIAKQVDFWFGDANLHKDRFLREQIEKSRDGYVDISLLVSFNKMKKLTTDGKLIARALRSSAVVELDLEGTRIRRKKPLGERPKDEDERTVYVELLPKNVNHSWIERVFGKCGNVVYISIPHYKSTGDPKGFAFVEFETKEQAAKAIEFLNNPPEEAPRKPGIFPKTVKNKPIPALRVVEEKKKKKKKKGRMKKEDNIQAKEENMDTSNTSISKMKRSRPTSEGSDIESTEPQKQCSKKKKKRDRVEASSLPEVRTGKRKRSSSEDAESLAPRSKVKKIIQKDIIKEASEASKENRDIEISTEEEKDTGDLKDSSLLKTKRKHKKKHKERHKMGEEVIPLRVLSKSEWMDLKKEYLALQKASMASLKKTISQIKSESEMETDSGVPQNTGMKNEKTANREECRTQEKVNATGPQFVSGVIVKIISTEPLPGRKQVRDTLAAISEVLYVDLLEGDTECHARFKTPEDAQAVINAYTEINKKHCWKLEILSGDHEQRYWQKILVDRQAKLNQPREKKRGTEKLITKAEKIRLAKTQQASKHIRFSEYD
Chain of UniProt Q8WU79 (Q8WU79 whole entry, one chain of several): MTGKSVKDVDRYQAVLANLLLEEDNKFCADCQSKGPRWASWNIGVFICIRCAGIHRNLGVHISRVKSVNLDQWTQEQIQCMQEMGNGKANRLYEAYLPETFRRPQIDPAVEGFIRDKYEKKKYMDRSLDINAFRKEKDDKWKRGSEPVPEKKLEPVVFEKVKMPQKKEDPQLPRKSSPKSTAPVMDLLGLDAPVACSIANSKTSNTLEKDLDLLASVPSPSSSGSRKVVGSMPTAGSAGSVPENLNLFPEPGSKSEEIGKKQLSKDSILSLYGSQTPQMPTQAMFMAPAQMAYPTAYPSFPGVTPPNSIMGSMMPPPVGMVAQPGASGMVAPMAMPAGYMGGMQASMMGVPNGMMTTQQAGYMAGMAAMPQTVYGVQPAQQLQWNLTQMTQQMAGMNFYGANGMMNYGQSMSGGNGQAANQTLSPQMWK
Chain of UniProt Q16181 (Q16181 whole entry): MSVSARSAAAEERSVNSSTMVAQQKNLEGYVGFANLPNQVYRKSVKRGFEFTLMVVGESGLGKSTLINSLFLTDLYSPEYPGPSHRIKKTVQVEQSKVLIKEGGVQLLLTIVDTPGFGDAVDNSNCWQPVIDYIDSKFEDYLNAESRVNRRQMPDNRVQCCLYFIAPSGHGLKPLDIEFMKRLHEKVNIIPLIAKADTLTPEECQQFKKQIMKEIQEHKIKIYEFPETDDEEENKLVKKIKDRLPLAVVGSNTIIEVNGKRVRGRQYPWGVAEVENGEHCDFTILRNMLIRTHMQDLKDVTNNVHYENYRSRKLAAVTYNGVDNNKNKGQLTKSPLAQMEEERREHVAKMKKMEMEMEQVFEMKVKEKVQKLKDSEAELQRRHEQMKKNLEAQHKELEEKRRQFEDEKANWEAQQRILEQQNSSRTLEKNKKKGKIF
Chain of UniProt Q66GS9 (Q66GS9 whole entry): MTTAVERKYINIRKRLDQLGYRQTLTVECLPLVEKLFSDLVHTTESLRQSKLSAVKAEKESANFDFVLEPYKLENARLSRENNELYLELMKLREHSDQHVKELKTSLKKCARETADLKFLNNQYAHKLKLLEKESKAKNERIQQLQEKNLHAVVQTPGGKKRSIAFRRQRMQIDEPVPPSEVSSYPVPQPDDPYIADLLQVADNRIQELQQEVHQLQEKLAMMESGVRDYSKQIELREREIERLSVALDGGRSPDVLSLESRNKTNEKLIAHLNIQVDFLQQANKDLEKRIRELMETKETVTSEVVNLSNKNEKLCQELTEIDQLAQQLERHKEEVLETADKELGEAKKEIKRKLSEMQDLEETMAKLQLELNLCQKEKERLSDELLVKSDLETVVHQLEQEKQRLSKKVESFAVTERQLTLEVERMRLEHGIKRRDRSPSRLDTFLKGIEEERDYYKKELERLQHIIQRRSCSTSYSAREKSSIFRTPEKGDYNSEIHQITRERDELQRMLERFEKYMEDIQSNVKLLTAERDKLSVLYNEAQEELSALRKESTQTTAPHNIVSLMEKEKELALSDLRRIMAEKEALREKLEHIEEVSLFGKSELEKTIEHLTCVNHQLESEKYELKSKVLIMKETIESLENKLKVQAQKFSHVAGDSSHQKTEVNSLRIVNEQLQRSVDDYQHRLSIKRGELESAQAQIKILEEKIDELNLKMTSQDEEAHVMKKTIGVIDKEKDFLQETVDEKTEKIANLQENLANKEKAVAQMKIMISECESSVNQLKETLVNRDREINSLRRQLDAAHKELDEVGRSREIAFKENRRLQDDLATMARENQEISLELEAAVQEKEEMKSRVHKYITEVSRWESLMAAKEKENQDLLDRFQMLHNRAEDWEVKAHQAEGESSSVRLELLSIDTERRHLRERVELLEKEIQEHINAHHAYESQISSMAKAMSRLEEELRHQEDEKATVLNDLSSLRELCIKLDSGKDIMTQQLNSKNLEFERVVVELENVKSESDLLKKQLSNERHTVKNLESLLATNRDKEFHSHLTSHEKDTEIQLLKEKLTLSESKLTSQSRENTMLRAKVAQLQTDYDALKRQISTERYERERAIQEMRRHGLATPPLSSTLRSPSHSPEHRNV
Chain of UniProt Q13825 (Q13825 whole entry): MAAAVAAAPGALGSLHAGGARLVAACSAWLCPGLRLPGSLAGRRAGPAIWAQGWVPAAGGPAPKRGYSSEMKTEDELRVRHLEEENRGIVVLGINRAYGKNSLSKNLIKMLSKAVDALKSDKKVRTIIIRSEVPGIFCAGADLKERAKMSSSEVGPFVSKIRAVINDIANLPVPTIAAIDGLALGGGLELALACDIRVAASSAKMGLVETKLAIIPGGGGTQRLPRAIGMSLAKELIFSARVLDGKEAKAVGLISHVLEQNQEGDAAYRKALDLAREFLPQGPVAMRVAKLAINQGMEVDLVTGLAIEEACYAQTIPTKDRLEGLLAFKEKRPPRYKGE
Chain of UniProt Q14011 (Q14011 whole entry): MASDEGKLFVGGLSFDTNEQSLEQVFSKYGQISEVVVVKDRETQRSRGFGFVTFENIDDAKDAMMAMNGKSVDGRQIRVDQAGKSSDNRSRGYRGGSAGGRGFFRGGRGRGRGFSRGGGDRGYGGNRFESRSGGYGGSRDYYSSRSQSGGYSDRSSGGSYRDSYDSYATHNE

CIRBP (UniProt Q14011) showed an NP40-soluble protein abundance (concentration: 1mM) of 0.999 ± 0.062, an NP40-soluble protein abundance (concentration: 2mM) of 1.02 ± 0.029 and an NP40-soluble protein abundance (concentration: 4mM) of 1.04 ± 0.033. It also gave an NP40-soluble protein abundance (concentration: 6mM) of 1.1 ± 0.061, an NP40-soluble protein abundance (concentration: 8mM) of 1.09 ± 0.051 and an NP40-soluble protein abundance (concentration: 10mM) of 1.1 ± 0.025.

With UniProt Q8NI08-2 the NP40-soluble protein abundance (concentration: 1mM) was 0.989 ± 0.064, the NP40-soluble protein abundance (concentration: 2mM) was 1.03 ± 0.032 and the NP40-soluble protein abundance (concentration: 4mM) was 1.01 ± 0.016. It also gave an NP40-soluble protein abundance (concentration: 6mM) of 1.02 ± 0.022, an NP40-soluble protein abundance (concentration: 8mM) of 0.989 ± 0.039 and an NP40-soluble protein abundance (concentration: 10mM) of 0.993 ± 0.024.

In the case of UniProt Q13243, the NP40-soluble protein abundance (concentration: 1mM) is reported as 1.5 ± 0.12, the NP40-soluble protein abundance (concentration: 2mM) is reported as 1.63 ± 0.088 and the NP40-soluble protein abundance (concentration: 4mM) is reported as 1.76 ± 0.12. The NP40-soluble protein abundance (concentration: 6mM) was 1.95 ± 0.11, the NP40-soluble protein abundance (concentration: 8mM) was 1.92 ± 0.13 and the NP40-soluble protein abundance (concentration: 10mM) was 1.98 ± 0.07.

In the case of “UniProt Q8WU79|A0A087WV97|Q8WU79-2|Q8WU79-3”, the NP40-soluble protein abundance (concentration: 1mM) is reported as 0.891 ± 0.067, the NP40-soluble protein abundance (concentration: 2mM) is reported as 0.924 ± 0.024 and the NP40-soluble protein abundance (concentration: 4mM) is reported as 0.869 ± 0.011. The NP40-soluble protein abundance (concentration: 6mM) was 0.975 ± 0.047, the NP40-soluble protein abundance (concentration: 8mM) was 0.839 ± 0.017 and the NP40-soluble protein abundance (concentration: 10mM) was 0.872 ± 0.032.

For DHX9 (UniProt Q08211), the NP40-soluble protein abundance (concentration: 1mM) was 1.24 ± 0.071, the NP40-soluble protein abundance (concentration: 2mM) was 1.29 ± 0.043 and the NP40-soluble protein abundance (concentration: 4mM) was 1.49 ± 0.03. For the same target, the NP40-soluble protein abundance (concentration: 6mM) was 1.55 ± 0.024, the NP40-soluble protein abundance (concentration: 8mM) was 1.88 ± 0.091 and the NP40-soluble protein abundance (concentration: 10mM) was 1.95 ± 0.15.

With C6ORF134 (UniProt Q5SQI0) the NP40-soluble protein abundance (concentration: 1mM) was 0.975 ± 0.073, the NP40-soluble protein abundance (concentration: 2mM) was 0.98 ± 0.089 and the NP40-soluble protein abundance (concentration: 4mM) was 0.981 ± 0.064. For the same target, the NP40-soluble protein abundance (concentration: 6mM) was 0.999 ± 0.09, the NP40-soluble protein abundance (concentration: 8mM) was 0.983 ± 0.029 and the NP40-soluble protein abundance (concentration: 10mM) was 0.998 ± 0.04.

UniProt Q2KHT3|Q2KHT3-2 gave an NP40-soluble protein abundance (concentration: 1mM) of 1.04 ± 0.045, an NP40-soluble protein abundance (concentration: 2mM) of 0.967 ± 0.1 and an NP40-soluble protein abundance (concentration: 4mM) of 0.963 ± 0.11. The NP40-soluble protein abundance (concentration: 6mM) was 0.999 ± 0.093, the NP40-soluble protein abundance (concentration: 8mM) was 1.04 ± 0.15 and the NP40-soluble protein abundance (concentration: 10mM) was 1.02 ± 0.17.

For UniProt Q16181|Q16181-2, the NP40-soluble protein abundance (concentration: 1mM) was 0.891 ± 0.15, the NP40-soluble protein abundance (concentration: 2mM) was 0.979 ± 0.023 and the NP40-soluble protein abundance (concentration: 4mM) was 0.9086 ± 0.0056. It also gave an NP40-soluble protein abundance (concentration: 6mM) of 0.963 ± 0.076, an NP40-soluble protein abundance (concentration: 8mM) of 0.957 ± 0.026 and an NP40-soluble protein abundance (concentration: 10mM) of 0.911 ± 0.046.

UniProt Q86Y01 gave an NP40-soluble protein abundance (concentration: 1mM) of 0.964 ± 0.033, an NP40-soluble protein abundance (concentration: 2mM) of 1.05 ± 0.022 and an NP40-soluble protein abundance (concentration: 4mM) of 1.12 ± 0.065. The NP40-soluble protein abundance (concentration: 6mM) was 1.05 ± 0.088, the NP40-soluble protein abundance (concentration: 8mM) was 1.09 ± 0.012 and the NP40-soluble protein abundance (concentration: 10mM) was 1.15 ± 0.1.

Work on CEP135 (UniProt Q66GS9) yielded an NP40-soluble protein abundance (concentration: 1mM) of 0.983 ± 0.041, an NP40-soluble protein abundance (concentration: 2mM) of 0.966 ± 0.026 and an NP40-soluble protein abundance (concentration: 4mM) of 0.964 ± 0.038. It also gave an NP40-soluble protein abundance (concentration: 6mM) of 0.956 ± 0.036, an NP40-soluble protein abundance (concentration: 8mM) of 0.972 ± 0.029 and an NP40-soluble protein abundance (concentration: 10mM) of 0.989 ± 0.047.

With UniProt Q4FZB7 the NP40-soluble protein abundance (concentration: 1mM) was 0.985 ± 0.15, the NP40-soluble protein abundance (concentration: 2mM) was 1.1 ± 0.23 and the NP40-soluble protein abundance (concentration: 4mM) was 1.07 ± 0.11. For the same target, the NP40-soluble protein abundance (concentration: 6mM) was 1.01 ± 0.16, the NP40-soluble protein abundance (concentration: 8mM) was 1.01 ± 0.029 and the NP40-soluble protein abundance (concentration: 10mM) was 0.983 ± 0.065.

For AUH (UniProt Q13825), the NP40-soluble protein abundance (concentration: 1mM) was 0.96 ± 0.062, the NP40-soluble protein abundance (concentration: 2mM) was 0.979 ± 0.049 and the NP40-soluble protein abundance (concentration: 4mM) was 0.967 ± 0.035. The NP40-soluble protein abundance (concentration: 6mM) was 0.93 ± 0.082, the NP40-soluble protein abundance (concentration: 8mM) was 0.96 ± 0.055 and the NP40-soluble protein abundance (concentration: 10mM) was 0.973 ± 0.036.

UniProt Q8TED0|H0Y8P4|Q8TED0-3 was tested, and the NP40-soluble protein abundance (concentration: 1mM) was 1.18 ± 0.18, the NP40-soluble protein abundance (concentration: 2mM) was 1.22 ± 0.11 and the NP40-soluble protein abundance (concentration: 4mM) was 1.32 ± 0.18. It also gave an NP40-soluble protein abundance (concentration: 6mM) of 1.43 ± 0.28, an NP40-soluble protein abundance (concentration: 8mM) of 1.5 ± 0.24 and an NP40-soluble protein abundance (concentration: 10mM) of 1.77 ± 0.41.

With UniProt Q4G0J3|Q4G0J3-3 the NP40-soluble protein abundance (concentration: 1mM) was 1.17 ± 0.046, the NP40-soluble protein abundance (concentration: 2mM) was 1.22 ± 0.047 and the NP40-soluble protein abundance (concentration: 4mM) was 1.36 ± 0.021. For the same target, the NP40-soluble protein abundance (concentration: 6mM) was 1.507 ± 0.0071, the NP40-soluble protein abundance (concentration: 8mM) was 1.56 ± 0.049 and the NP40-soluble protein abundance (concentration: 10mM) was 1.71 ± 0.018.

KBTBD2 (UniProt Q8IY47) was tested, and the NP40-soluble protein abundance (concentration: 1mM) was 1.14 ± 0.13, the NP40-soluble protein abundance (concentration: 2mM) was 1.11 ± 0.027 and the NP40-soluble protein abundance (concentration: 4mM) was 1.15 ± 0.07. For the same target, the NP40-soluble protein abundance (concentration: 6mM) was 1.05 ± 0.044, the NP40-soluble protein abundance (concentration: 8mM) was 1.16 ± 0.13 and the NP40-soluble protein abundance (concentration: 10mM) was 1.08 ± 0.026.
